According to PubChem BioAssay:
Where “and” joins values, the source holds several entries; their conditions need not be identical. Equal entries are not always repeated. Results filed as inconclusive are left out. Calls of active or inactive are those of the source. Unless noted, cut-off not given; nearly all actives show AC50 up to about 30 µM.

Key:
[1] = liver-stage malaria parasite growth inhibition, primary screen, cell-based, HepG2, luciferase luminescence, HepG2 viability (AID 624349; in the data active means parasite load remaining mostly below about 12%, no sharp cut-off; inactive means mostly above about 10%;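 further: 100% = mean of DMSO negative control wells on the same plate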); settings: P. berghei liver stage in HepG2, luciferase luminescence, concentration not given here; parasite load remaining: stronger effect = lower value; viability: measured here: HepG2 viability without parasites
[2] = stimulators of nuclear beta-catenin in C2C12, primary screen, imaging, WNT3A-conditioned medium, mouse C2C12, NPC library (AID 1117326; in the data active means nuclear beta-catenin stimulation mostly above about 4.2%, no sharp cut-off; inactive means mostly below about 10%; further: reference of the scale not given here); settings: stronger effect = higher value
[3] = stimulators of insulin release from INS-1E, primary screen, cell-based, 5 mM glucose, NPC library (AID 1117329;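 active means compound raises insulin release from rat beta cells at 5 mM glucose, no numeric limit stated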; further: reference of the scale not given here); settings: rat INS-1E insulin secretion, at 10 µM, stronger effect = higher value
[4] = growth inhibition of GSK3B-pretreated HCT116 cells – cell-based, CellTiter-Glo, 0.2 to 20 µM (AID 1117336;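 active means compounds lowering colon cancer cell viability after pretreatment blocking the GSK3B kinase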); settings: HCT116 viability after GSK3B inhibitor, at 20 µM, stronger effect = higher value
[5] = inhibition of endothelial tube formation, primary screen, imaging, VEGF stimulated, CD31 staining, tube area, NPC library (AID 1117340;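 active means compound that reduces growth-factor-driven endothelial tube area in a mixed cell culture, no cutoff stated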); settings: VEGF-stimulated ADSC/ECFC co-culture, at 10 µM, stronger effect = higher value
[6] = glucagon-like peptide 1 release enhancers, primary assay, NCI-H716 cell line, NPC library (AID 1117341;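 active means compound raises GLP1 secretion from the human gut endocrine cells, with no numeric limit stated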; further: reference of the scale not given here); settings: NCI-H716 cells, at 10 µM, stronger effect = higher value
[7] = HCT116 colon cancer cell growth inhibition, primary screen, CellTiter-Glo luminescence, NPC library (AID 1117342;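 active means compounds that lower survival of HCT116 colon cancer cells in the luminescence readout, no numeric limit stated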); settings: at 20 µM (top of the series)
[8] = CellTiter-Glo luminescent readout of SW480 viability loss, NPC library primary (AID 1117343;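 active means compounds that lower viability of the colon cancer cells in the luminescence readout, with no numeric limit stated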); settings: CellTiter-Glo luminescence; at 20 µM (top of the series) unless noted
[9] = decreased DLD-1 cellular survival, CellTiter-Glo luminescent readout, NPC compound collection, primary HTS (AID 1117346;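 active means compounds that lower survival of DLD-1 colon cancer cells in the luminescence readout, no cutoff given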); settings: DLD-1 viability, CellTiter-Glo luminescence; at 20 µM (top of the series)
[10] = JHH-DIPG-1 glioma cell viability, MIPE5.0 library, CellTiter-Glo luminescence, qHTS (AID 1347067; cut-off not given, nearly all actives have AC50 up to about 26 µM;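 further: cells exposed to compound for 48 hours before readout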); settings: JHH-DIPG-1 glioma viability, CellTiter-Glo ATP luminescence
[11] = SU-DIPG-XXV glioma cell viability, MIPE5.0 library, qHTS (AID 1347068; cut-off not given, nearly all actives have IC50 up to about 30 µM)
[12] = sensitizers of A549 cells to miR-34 induction, primary screen, imaging, A549 dox-inducible miR-34, nuclei and caspase counts (AID 1347080;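 active means compounds whose cell count with miR-34 switched on is under 0.7 times the count with it off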); settings: A549 miR-34 inducible, Hoechst nuclei count, 48 h
[13] = survival rescue of mitochondrial mutant cells in low glucose, primary screen, MELAS cybrids, Rieske KO mouse fibroblasts, CellTiter-Glo (AID 1508586;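 active means mean z-score across replicates of 1.96 or higher in either the MELAS or the Rieske mutant cell line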;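 further: z relative to plate mean and SD of compound and empty wells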)
[14] = viability rescue of complex I mutant cybrids, primary screen, cell-based, galactose medium, ATP luminescence (AID 1645843;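 active means z-score of at least 1.8 in each of two replicates, scored against plate mean and spread of sample wells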;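 further: positive z means more ATP and so rescue of galactose-driven cybrid death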); settings: complex I mutant cybrid cells, 72 h, stronger effect = higher value
[15] = growth inhibition of DIPG glioma cells, dose response, cell-based, JHH-DIPG-1, MIPE4.0, CellTiter-Glo, qHTS (AID 1347062; cut-off not given, nearly all actives have AC50 up to about 27 µM); settings: JHH-DIPG-1 viability, CellTiter-Glo ATP luminescence
[16] = growth inhibition of DIPG glioma cells, dose response, cell-based, SU-DIPG-IV, MIPE4.0, CellTiter-Glo, qHTS (AID 1347063); settings: SU-DIPG-IV viability, CellTiter-Glo ATP luminescence;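 further: compound exposure lasted 48 hours before the viability readout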
[17] = viability loss in pontine glioma line – cell-based, SU-DIPG-XXV, MIPE5.0, CellTiter-Glo, qHTS, dose response (AID 1347065; cut-off not given, nearly all actives have AC50 up to about 26 µM;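 further: cells exposed to compound for 48 hours before ATP readout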); settings: CellTiter-Glo ATP luminescence
[18] = SU-DIPG-VI glioma cell viability, MIPE4.0 library, CellTiter-Glo luminescence, qHTS (AID 1347066); settings: CellTiter-Glo ATP luminescence;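 further: cells exposed to compound for 48 hours before readout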
[19] = phospholipid biosynthesis inhibitors in animal cells, primary screen, cell-based, LOPAC library, screen 4 (AID 1347384; call rule not given here); settings: phospholipid biosynthesis inhibition screen, at 10 µM
[20] = stronger effect = lower value, cell number ratio, induced over uninduced
[21] = measured here: relative caspase fold change +Dox/-Dox
[22] = measured here: total cells with miR-34 induction, stronger effect = lower value
[23] = measured here: total cells without miR-34 induction
[24] = MELAS cybrid survival, CellTiter-Glo 48 h, stronger effect = higher value
[25] = Rieske KO mouse fibroblast survival, CellTiter-Glo 72 h

Cc1ccc(-c2ncc(Cl)cc2-c2ccc(S(C)(=O)=O)cc2)cn1
0.187 and -0.33: z-score [13, 25]
8.4%: nuclear beta-catenin stimulation ([2]; stimulation, at 2 µM)
0.95: fold change [12, 21]
10600: cell count [12, 23]
inactive: parasite load remaining [1] 30% | nuclear beta-catenin stimulation ([2]; at 10 µM) 10.8% | insulin secretion stimulation [3] 2.3% | viability decrease [4] 27.3% | tube area decrease [5] -22.7% | GLP1 secretion stimulation [6] 0.5% | viability decrease (inhibition) [8] 5.7% | viability decrease (inhibition) [9] 12.4% | outcome [10] | outcome [11] | fold change [12, 20] 0.833 | z-score [13, 24] -0.283 and 0.00989 | z-score [14] 1.08
8800: cell count [12, 22]
120%: viability [1]
active: inhibition of viability [7] -14.5%

O=C(O)c1nc(=O)[nH]c(=O)[nH]1
0.2%: nuclear beta-catenin stimulation ([2]; stimulation, at 2 µM)
inactive: nuclear beta-catenin stimulation ([2]; at 10 µM) 0.4% | insulin secretion stimulation [3] -2.5% | viability decrease [4] -8.95% | tube area decrease [5] -8.3% | GLP1 secretion stimulation [6] 0.9% | inhibition of viability [7] -17.1% | viability decrease (inhibition) [8] 29% | viability decrease (inhibition) [9] 12.8% | outcome [15] | outcome [16] | outcome [17] | outcome [18] | outcome [10] | outcome [11]

NC(=O)Cc1cccc(C(=O)c2ccccc2)c1N
7400: cell count [12, 22]
8200: cell count [12, 23]
2.6%: nuclear beta-catenin stimulation ([2]; stimulation, at 2 µM)
-0.195: z-score [13, 25]
0.903: fold change [12, 21]
inactive: nuclear beta-catenin stimulation ([2]; at 10 µM) 3% | insulin secretion stimulation [3] -0.1% | viability decrease [4] 4.9% | tube area decrease [5] 12.4% | GLP1 secretion stimulation [6] -1.1% | inhibition of viability [7] -6.03% | viability decrease (inhibition) [8] -28.7% | viability decrease (inhibition) [9] 6.9% | outcome [15] | outcome [16] | outcome [18] | fold change [12, 20] 0.902 | z-score [13, 24] -0.418

CN(c1nccc(=O)[nH]1)C1CCN(c2nc3ccccc3n2Cc2ccc(F)cc2)CC1
inactive: nuclear beta-catenin stimulation ([2]; at 10 µM) -1.9% | insulin secretion stimulation [3] 4.3% | viability decrease [4] -6.8% | tube area decrease [5] 10.5% | GLP1 secretion stimulation [6] -3% | inhibition of viability [7] 26.2% | viability decrease (inhibition) [8] 9.6% | viability decrease (inhibition) [9] -5.1% | outcome [15] | outcome [16] | outcome [18] | z-score [13, 24] 0.306
0.258: z-score [13, 25]
-0.5%: nuclear beta-catenin stimulation ([2]; stimulation, at 2 µM)

CCOC(=O)Nc1ccc(NCc2ccc(F)cc2)nc1N
inactive: nuclear beta-catenin stimulation ([2]; at 10 µM) 0.2% | insulin secretion stimulation [3] 1.9% | viability decrease [4] 5.6% | tube area decrease [5] -7.5% | GLP1 secretion stimulation [6] -1.1% | inhibition of viability [7] 18.8% | viability decrease (inhibition) [8] 1.7% | viability decrease (inhibition) [9] 8.6% | outcome [16] | outcome [18] | outcome [10] | fold change [12, 20] 1.05 and 0.965 | outcome [19] | z-score [13, 24] -0.196 | z-score [14] 1.55
0.797 and 0.68: fold change [12, 21]
10200 and 8110: cell count [12, 22]
-0.17: z-score [13, 25]
9760 and 8410: cell count [12, 23]
2.4%: nuclear beta-catenin stimulation ([2]; stimulation, at 2 µM)
